SMILES strings stand for the structures. Structures can show the parent of a compound that is named as a salt.

The first experiment deals with Clostridium sporogenes DSM 1664. Put plainly: growth (OD595) fold change vs plate DMSO controls (fold change (ratio)); higher = more growth. As to conditions: 20 µM; incubation time: 27 h, anaerobic, 37 °C. The gist of the method: (§1)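 Growth is the fold change relative to the median of plate DMSO controls. Readings came from anaerobic mGAM cultures in 96-well plates grown for 27 h at 37 °C and read at 595 nm. They were blank-subtracted, corrected for compound background with 20 µM compound solutions in water, and converted to OD with a calibration factor of 5. Values are means of 2 biological replicates, and fold changes above 1.5 were set to NA.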
In the case of `C#C[C@]1(O)C=C[C@H]2[C@@H]3CCC4=CC(=O)CC[C@@H]4[C@H]3CC[C@@]21CC` [Gestodene], the growth turned out to be 1.16.

Turning to `O=C(O)COc1ccc(Cl)cc1Cl`, the growth stood at 0.956.

`CC1COC(Cn2cncn2)(c2ccc(Oc3ccc(Cl)cc3)cc2Cl)O1` (configuration not stated): the growth stood at 1.16.

Turning to `CC(C)OC(=O)Nc1cccc(Cl)c1`, the growth turned out to be 1.05.

For the compound `CCOc1ccc(C(C)(C)COCc2cccc(Oc3ccccc3)c2)cc1`, the growth worked out at 1.14.

Consider `COC(=O)N(OC)c1ccccc1COc1ccn(-c2ccc(Cl)cc2)n1`, for which the growth was 0.99.

In the case of `CC(O)(CS(=O)(=O)c1ccc(F)cc1)C(=O)Nc1ccc(C#N)c(C(F)(F)F)c1` (configuration not stated) [Bicalutamide], the growth turned out to be 1.06.

As to `CON(C)C(=O)Nc1ccc(Cl)c(Cl)c1`, the growth worked out at 1.07.

For the compound `C[N+]1(C)[C@@H]2CC[C@H]1C[C@@H](OC(=O)C(CO)c1ccccc1)C2` (some centres not stated) [Methylatropine nitrate], the growth was found to be 0.875.

As for `COCc1cnc(C2=NC(C)(C(C)C)C(=O)N2)c(C(=O)O)c1` (configuration not stated), the growth was determined as 1.1.

Turning to `CO/N=C(/C(=O)OC)c1ccccc1CO/N=C(\C)c1cccc(C(F)(F)F)c1`, the growth turned out to be 0.917.

For `COC(=O)N(C(=O)N1CO[C@@]2(C(=O)OC)Cc3cc(Cl)ccc3C2=N1)c1ccc(OC(F)(F)F)cc1`, the growth amounted to 1.15.

As to `COc1ccc(C(CN(C)C)C2(O)CCCCC2)cc1` (configuration not stated) [Venlafaxine], the growth was 0.902.

With `C1CCc2nnnn2CC1` [Pentylenetetrazole], the growth came to 1.14.

Regarding `CC(C)CC(N(C)C)C1(c2ccc(Cl)cc2)CCC1` (configuration not stated) [Sibutramine hydrochloride], the growth was determined as 0.99.

As to `OC(c1ccccc1)(c1ccccc1)C1CCNCC1` [Azacyclonol], the growth was determined as 1.09.

As to `CNC(=O)Oc1cccc(/N=C/N(C)C)c1`, the growth was determined as 0.913.

In the case of `O=C(O)c1nc(Cl)ccc1Cl`, the growth was determined as 0.915.

On to `CNC(=O)c1cc(C#N)cc(C)c1NC(=O)c1cc(Br)nn1-c1ncccc1Cl`, for which the growth turned out to be 1.13.

`C[N+]1([O-])[C@@H]2C[C@@H](OC(=O)[C@H](CO)c3ccccc3)C[C@H]1[C@@H]1O[C@@H]12` (some centres not stated) [Scopolamin-N-oxide hydrobromide]: the growth was 1.05.

As for `CCC(=O)O[C@@](Cc1ccccc1)(c1ccccc1)[C@@H](C)CN(C)C` [Levopropoxyphene napsylate], the growth was found to be 1.06.

Turning to `CNC(=O)CSP(=S)(OC)OC`, the growth came out at 0.992.

Take `CC(C)[N+](C)(CCC(C(N)=O)(c1ccccc1)c1ccccc1)C(C)C` [Isopropamide iodide]: the growth was 1.04.

For the compound `COCC(=O)N(c1c(C)cccc1C)[C@H](C)C(=O)OC`, the growth was 0.945.

Take `O=C1c2ccccc2C(=O)N1SC(Cl)(Cl)Cl`: the growth is 1.06.

Regarding `O=C1C2CC=CCC2C(=O)N1SC(Cl)(Cl)Cl` (configuration not stated), the growth was found to be 0.923.

As to `CN(C)C(=O)Oc1cc(OC(=O)N(C)C)cc(C(O)CNC(C)(C)C)c1` (configuration not stated) [Bambuterol hydrochloride], the growth stood at 1.09.

In the case of `CC(C)N(C)S(=O)(=O)NC(=O)c1cc(-n2c(=O)cc(C(F)(F)F)n(C)c2=O)c(F)cc1Cl`, the growth was 0.954.

Regarding `CC[C@H]1CCC[C@H](O[C@H]2CC[C@H](N(C)C)[C@@H](C)O2)[C@@H](C)C(=O)C2=C[C@@H]3[C@@H](C=C(C)[C@@H]4C[C@@H](O[C@@H]5O[C@@H](C)[C@H](OC)[C@@H](OC)[C@H]5OC)C[C@@H]34)[C@@H]2CC(=O)O1.CC[C@H]1CCC[C@H](O[C@H]2CC[C@H](N(C)C)[C@@H](C)O2)[C@@H](C)C(=O)C2=C[C@H]3[C@@H]4C[C@H](O[C@@H]5O[C@@H](C)[C@H](OC)[C@@H](OC)[C@H]5OC)C[C@H]4C=C[C@H]3C2CC(=O)O1`, the growth came out at 1.03.

`C[N+]1(C)CCCC(OC(=O)C(O)(c2ccccc2)c2ccccc2)C1` (configuration not stated) [Mepenzolate bromide]: the growth amounted to 0.917.

Consider `COc1cccc(C(=O)NN(C(=O)c2cc(C)cc(C)c2)C(C)(C)C)c1C`, for which the growth amounted to 0.988.

With `Cc1cccc(C)c1NC1=NCCCS1` [Xylazine], the growth turned out to be 1.16.

Regarding `CCN(C)C(=O)Oc1cccc([C@H](C)N(C)C)c1` [Rivastigmine], the growth came out at 0.985.

On to `CCCCCCCCCCCCN=C(N)N`, for which the growth stood at 1.1.

As to `CO/C=C(/C(=O)OC)c1ccccc1Oc1cc(Oc2ccccc2C#N)ncn1`, the growth came out at 0.938.

Consider `O=C(O[C@H]1C[N+]2(CCCOc3ccccc3)CCC1CC2)C(O)(c1cccs1)c1cccs1` [Aclidinium bromide], for which the growth came out at 1.12.

Another experiment relates to Escherichia coli IAI1. The description is as above. As to conditions: 20 µM; incubation time: 27 h, anaerobic, 37 °C. The gist of the method: as §1
For `C#C[C@]1(O)C=C[C@H]2[C@@H]3CCC4=CC(=O)CC[C@@H]4[C@H]3CC[C@@]21CC` [Gestodene], the growth was 1.02.

As for `O=C(O)COc1ccc(Cl)cc1Cl`, the growth turned out to be 1.01.

For the compound `CC1COC(Cn2cncn2)(c2ccc(Oc3ccc(Cl)cc3)cc2Cl)O1` (configuration not stated), the growth was found to be 1.02.

As for `CC(C)OC(=O)Nc1cccc(Cl)c1`, the growth amounted to 1.04.

Regarding `CCOc1ccc(C(C)(C)COCc2cccc(Oc3ccccc3)c2)cc1`, the growth was determined as 1.03.

As for `COC(=O)N(OC)c1ccccc1COc1ccn(-c2ccc(Cl)cc2)n1`, the growth was determined as 0.988.

With `CC(O)(CS(=O)(=O)c1ccc(F)cc1)C(=O)Nc1ccc(C#N)c(C(F)(F)F)c1` (configuration not stated) [Bicalutamide], the growth was 1.01.

For the compound `CON(C)C(=O)Nc1ccc(Cl)c(Cl)c1`, the growth turned out to be 1.01.

Regarding `C[N+]1(C)[C@@H]2CC[C@H]1C[C@@H](OC(=O)C(CO)c1ccccc1)C2` (some centres not stated) [Methylatropine nitrate], the growth was determined as 0.835.

Consider `COCc1cnc(C2=NC(C)(C(C)C)C(=O)N2)c(C(=O)O)c1` (configuration not stated), for which the growth was 1.04.

Turning to `CO/N=C(/C(=O)OC)c1ccccc1CO/N=C(\C)c1cccc(C(F)(F)F)c1`, the growth turned out to be 1.01.

For `COC(=O)N(C(=O)N1CO[C@@]2(C(=O)OC)Cc3cc(Cl)ccc3C2=N1)c1ccc(OC(F)(F)F)cc1`, the growth came out at 0.998.

In the case of `COc1ccc(C(CN(C)C)C2(O)CCCCC2)cc1` (configuration not stated) [Venlafaxine], the growth was determined as 0.974.

On to `C1CCc2nnnn2CC1` [Pentylenetetrazole], for which the growth stood at 0.976.

For the compound `CC(C)CC(N(C)C)C1(c2ccc(Cl)cc2)CCC1` (configuration not stated) [Sibutramine hydrochloride], the growth turned out to be 1.

As for `OC(c1ccccc1)(c1ccccc1)C1CCNCC1` [Azacyclonol], the growth is 1.01.

Turning to `CNC(=O)Oc1cccc(/N=C/N(C)C)c1`, the growth was found to be 0.992.

In the case of `O=C(O)c1nc(Cl)ccc1Cl`, the growth was found to be 1.09.

In the case of `CNC(=O)c1cc(C#N)cc(C)c1NC(=O)c1cc(Br)nn1-c1ncccc1Cl`, the growth worked out at 0.996.

For `C[N+]1([O-])[C@@H]2C[C@@H](OC(=O)[C@H](CO)c3ccccc3)C[C@H]1[C@@H]1O[C@@H]12` (some centres not stated) [Scopolamin-N-oxide hydrobromide], the growth amounted to 1.03.

On to `CCC(=O)O[C@@](Cc1ccccc1)(c1ccccc1)[C@@H](C)CN(C)C` [Levopropoxyphene napsylate], for which the growth worked out at 1.03.

For the compound `CNC(=O)CSP(=S)(OC)OC`, the growth stood at 1.06.

Consider `CC(C)[N+](C)(CCC(C(N)=O)(c1ccccc1)c1ccccc1)C(C)C` [Isopropamide iodide], for which the growth is 1.09.

In the case of `COCC(=O)N(c1c(C)cccc1C)[C@H](C)C(=O)OC`, the growth came to 1.01.

`O=C1c2ccccc2C(=O)N1SC(Cl)(Cl)Cl`: the growth came to 1.

Regarding `O=C1C2CC=CCC2C(=O)N1SC(Cl)(Cl)Cl` (configuration not stated), the growth came to 1.04.

On to `CN(C)C(=O)Oc1cc(OC(=O)N(C)C)cc(C(O)CNC(C)(C)C)c1` (configuration not stated) [Bambuterol hydrochloride], for which the growth came out at 1.03.

With `CC(C)N(C)S(=O)(=O)NC(=O)c1cc(-n2c(=O)cc(C(F)(F)F)n(C)c2=O)c(F)cc1Cl`, the growth was 0.981.

As for `CC[C@H]1CCC[C@H](O[C@H]2CC[C@H](N(C)C)[C@@H](C)O2)[C@@H](C)C(=O)C2=C[C@@H]3[C@@H](C=C(C)[C@@H]4C[C@@H](O[C@@H]5O[C@@H](C)[C@H](OC)[C@@H](OC)[C@H]5OC)C[C@@H]34)[C@@H]2CC(=O)O1.CC[C@H]1CCC[C@H](O[C@H]2CC[C@H](N(C)C)[C@@H](C)O2)[C@@H](C)C(=O)C2=C[C@H]3[C@@H]4C[C@H](O[C@@H]5O[C@@H](C)[C@H](OC)[C@@H](OC)[C@H]5OC)C[C@H]4C=C[C@H]3C2CC(=O)O1`, the growth was determined as 0.983.

With `C[N+]1(C)CCCC(OC(=O)C(O)(c2ccccc2)c2ccccc2)C1` (configuration not stated) [Mepenzolate bromide], the growth was 0.957.

As to `COc1cccc(C(=O)NN(C(=O)c2cc(C)cc(C)c2)C(C)(C)C)c1C`, the growth turned out to be 1.01.

In the case of `Cc1cccc(C)c1NC1=NCCCS1` [Xylazine], the growth is 0.985.

On to `CCN(C)C(=O)Oc1cccc([C@H](C)N(C)C)c1` [Rivastigmine], for which the growth is 1.03.

On to `CCCCCCCCCCCCN=C(N)N`, for which the growth turned out to be 0.995.

With `CO/C=C(/C(=O)OC)c1ccccc1Oc1cc(Oc2ccccc2C#N)ncn1`, the growth turned out to be 0.996.

In the case of `O=C(O[C@H]1C[N+]2(CCCOc3ccccc3)CCC1CC2)C(O)(c1cccs1)c1cccs1` [Aclidinium bromide], the growth was 1.08.

(Values after the supplement of paper PMC12494721.)
